The list is not random: actives were taken first. Their share in the collection is about 6.9%.
JMJD2A Tudor: inhibitors of human JMJD2A Tudor domain | AlphaScreen JMJD2A-Tudor / H3K4me3 peptide binding | AID 504339 | hit rate 4.4% among 390,000 | O75164 | Potency, µM (titrated, usually from 114 µM), for the others: top-dose activity change, negative = inhibition, actives largely listed as inhibitors; note: % is set by controls: 0 for no effect and ±100 for the full control effect; nearly all actives have a fitted effect of over 50% in size
PLK1 PBD inh: blocks phosphopeptide binding to human PLK1 polo-box domain | Plk1 PBD binding of FITC phosphopeptide, fluorescence polarization | Potency, µM, for the others: max response, negative = inhibition, hits mostly inhibitors | hit rate 2.8% among 360,000 | P53350; note: series mostly up to about 57 µM; % is set by controls: 0 for no effect and ±100 for the full control effect; nearly all actives have a fitted effect of over 65% in size
BAZ2B block: BAZ2B (human) inhibition; Potency, µM (doses to about 114 µM), for inactives: at the highest dose activity change, negative = inhibition, most hits filed as inhibitors; AlphaScreen BAZ2B-H3K14Ac peptide displacement; hit rate 4.4% among 360,000; note: % is set by controls: 0 for no effect and ±100 for the full control effect; nearly all actives have a fitted effect of over 60% in size
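AlphaScreen luminescence quantifies BAZ2B engagement of H3K14Ac peptide; the protein and biotinylated peptide are both at 50 nM final, buffer PBS pH 7.4 with 0.01% Tween-20, all steps at room temperature.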
L3MBTL1 block: blocks human L3MBTL1 | Q9Y468 | AlphaScreen L3MBTL1–H3K9me1 peptide binding | hit rate 0.66% among 230,000 | Potency, µM (top dose mostly 57.1 µM), for the others: top-dose activity, negative = inhibition, usual class: inhibitors; note: % is set by controls: 0 for no effect and ±100 for the full control effect; nearly all actives have a fitted effect of over 60% in size
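Displacement of a biotinylated histone H3(1-15) peptide monomethylated at Lys9 (75 nM) from L3MBTL1 (50 nM) was measured by AlphaScreen after a 30 min room-temperature compound incubation; cefsulodin titration served as intraplate control.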
HP1b binding inh: HP1-beta chromodomain-methylated histone interaction inhibition | P83916 | AlphaScreen HP1-beta / biotin-H3K9me3 peptide binding | Potency, µM (titrated, usually from 114 µM), without a hit: top-dose activity change, negative = inhibition, actives largely listed as inhibitors | hit rate 0.56% among 390,000 | AID 540317; note: nearly all actives have a fitted effect of over 70% in size
Target sequence (P83916 whole entry, looked up): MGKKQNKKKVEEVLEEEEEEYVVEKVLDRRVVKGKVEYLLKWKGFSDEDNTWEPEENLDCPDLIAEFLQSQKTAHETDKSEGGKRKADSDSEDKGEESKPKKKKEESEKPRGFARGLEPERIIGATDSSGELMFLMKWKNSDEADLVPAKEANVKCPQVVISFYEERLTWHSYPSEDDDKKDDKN
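Compound inhibition of the preformed complex between 50 nM HP1-beta and 50 nM biotinylated H3K9me3 peptide was read by AlphaScreen. Buffer was PBS pH 7.4 with 0.01% Tween-20. Incubations ran 30 min at room temperature, with 10 ug/mL donor/acceptor beads.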
VDR inhibitor: blocks the human vitamin D receptor | P11473 | VDR-SRC2-3 peptide fluorescence polarization, 2 h | Potency, µM, for inactives: max response, negative = inhibition, actives largely listed as inhibitors | hit rate 0.93% among 400,000 | AID 504847; note: % is set by controls: 0 for no effect and ±100 for the full control effect
Target sequence (P11473 whole entry, looked up): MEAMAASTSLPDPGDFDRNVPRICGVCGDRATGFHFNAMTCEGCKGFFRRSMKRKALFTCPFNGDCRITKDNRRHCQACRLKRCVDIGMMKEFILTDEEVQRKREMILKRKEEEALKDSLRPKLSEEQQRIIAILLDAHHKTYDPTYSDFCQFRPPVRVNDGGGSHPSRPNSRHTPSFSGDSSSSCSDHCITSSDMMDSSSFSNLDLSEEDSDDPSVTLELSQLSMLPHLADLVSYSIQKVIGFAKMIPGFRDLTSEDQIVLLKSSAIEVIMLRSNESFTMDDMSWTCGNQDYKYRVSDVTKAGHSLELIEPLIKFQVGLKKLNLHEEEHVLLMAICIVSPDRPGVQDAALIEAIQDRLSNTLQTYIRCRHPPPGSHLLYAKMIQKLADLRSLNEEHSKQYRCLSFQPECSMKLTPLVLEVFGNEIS
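Fluorescence polarization assay of small-molecule disruption of VDR binding to coregulator peptide SRC2-3. Compounds and controls pin-transferred, then read after 2 h incubation at ambient room temperature.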
* hit, by the source's call; u = inconclusive; x = not tested or not shown; [ ] = remark or other dose. Calls come from the whole dose curve; as a rule, active = well fitted curve in the direction sought with a large enough effect; inconclusive = small, poorly fitted or top-dose-only effect, or another doubt; inactive = no such curve, though single readings can be large; an effect the other way counts as inactive or inconclusive. Potency is the fitted concentration of half-maximal effect.

SMILES	JMJD2A Tudor	PLK1 PBD inh	BAZ2B block	L3MBTL1 block	HP1b binding inh	VDR inhibitor
Cc1ccc(-c2cc(-c3coc4ccc(Cl)cc4c3=O)c3c(n2)-c2ccccc2OC3)cc1	-15%	x	-20%	x	24%	12%
CC(C)(C)c1nc(CN2CCOCC2)cc(CN2CCOCC2)c1O	32µM*	4%	-32%	x	14%	-9%
O=C1C=CC(=Nc2ccc(F)cc2)O1	45µM*	u	x	x	22µM*	79µM*
O=C(NCCCn1ccnc1)/C(=C/c1ccc(F)cc1)NC(=O)c1ccccc1	-9%	-5%	71µM*	x	9%	15%
CCOC(=O)Nc1ccc(S(=O)(=O)Nc2cc(C)on2)cc1	-14%	1%	5%	-1%	31%	-3%
O=[N+]([O-])c1cc(/C=N/n2c(-c3cccnc3)n[nH]c2=S)ccc1Cl	40µM*	-20%	u	u	-8%	-37%
CC(=O)c1ccc(OCC(=O)Nc2ccc(N3CCCCC3)cc2)cc1	u	-9%	45µM*	-19%	u	-13%
O=C(CNc1cccc2ccccc12)N/N=C/c1ccc[nH]1	-17%	-4%	-4%	-23%	22%	19%
c1cncc(N=c2scc(-c3cccc4ccccc34)n2CCCn2ccnc2)c1	35µM*	-13%	10µM*	u	u	1%
Cc1cc(C)c2nc(N(CCN(C)C)C(=O)c3ccc4ccccc4c3)sc2c1	40µM*	-9%	u	x	-12%	3%
C=CCNc1sc(C(=O)c2ccccc2)c(N)c1-c1nc2ccccc2s1	u	17µM*	u	u	25µM*	-14%
CCN(CC)C(=O)[C@H]1C[C@H](CC(=O)NCc2ccco2)C(=O)N2CCc3c([nH]c4cc(-c5ccco5)ccc34)[C@]12C	50µM*	u	x	-39%	u	u
COc1ccc(Cn2c(SCc3ccc(C(=O)NCc4cccs4)cc3)nc3ccncc32)cc1	-15%	x	-32%	x	26%	-12%
Cc1ccc(N2CCN(c3ccc(NC(=O)CCC(=O)O)cc3)CC2)cc1	-16%	5%	3%	-5%	9%	-6%
O=C(c1ccc(S(=O)(=O)N2CCCCCC2)cc1)N1CCN(c2ccccc2)CC1	79µM*	u	-10%	x	-11%	u
Cc1ccc(NC(=S)NNC(=S)Nc2ccc(C)cc2)cc1	-29%	u	x	x	-12%	79µM*
O=S(=O)(c1ccc2c(c1)OCCO2)N1CCN(S(=O)(=O)c2ccc(Br)cc2F)CC1	-16%	x	x	x	x	x
CN1CCN(c2ccccc2NC(=O)c2ccc(N3CCCC3)c([N+](=O)[O-])c2)CC1	56µM*	-7%	u	-12%	u	-13%
CC(C)C[C@@H]1NC(=O)[C@H](C(C)C)NC(=O)c2cc([N+](=O)[O-])cc(I)c2NCC[C@@H](C(N)=O)NC1=O	-20%	-6%	79µM*	-4%	23%	-10%
COc1ccc(-c2ccc(-c3noc(-c4cc(OC)cc(OC)c4)n3)c(OC)n2)cc1	8%	x	0%	x	36%	-7%
CC(C)C(=O)OCc1cc(=O)n2nc(C3CCCCC3)sc2n1	-4%	x	4%	x	88%	7%
S=C(c1ccc2c(c1)OCO2)N1CCN(c2cccc(Cl)c2)CC1	-30%	9.5µM*	x	x	u	u
Cc1ccc(-n2c(Cn3c(C)nc4ccccc43)n[nH]c2=S)cc1	8.9µM*	-4%	2%	-8%	34%	-12%
CCN(CC)c1ccc(/C=C/c2nc3ccccc3s2)cc1	x	x	-27%	6%	x	x
COc1ccc(C(=O)NCc2ccccn2)cc1	-25%	-13%	6%	-4%	32%	-6%
SMILES	JMJD2A Tudor	PLK1 PBD inh	BAZ2B block	L3MBTL1 block	HP1b binding inh	VDR inhibitor
Cc1[nH]c2ccccc2c1C(c1ccccn1)c1c(C)[nH]c2ccccc12	-25%	u	35µM*	x	-4%	14%
C[C@H](NC(=O)c1nc[nH]c1C(=O)NC1CCNCC1)C(=O)OC(C)(C)C	-22%	4%	50µM*	3%	30%	-6%
Cc1ccc2[nH]c3c(=O)n(Cc4ccncc4)cnc3c2c1	-11%	-1%	50µM*	x	32%	19%
COc1cccc(CN2CCc3nc(N4CCN(C)CC4)ncc3C2)c1	u	x	u	x	5%	13%
CCn1c(CNC(C)=O)nnc1SCC(=O)c1ccc(Br)cc1	56µM*	-21%	-3%	-15%[11.4 µM]	-19%	-68%
COc1ccccc1C(=O)NC(=O)CSc1nncn1C(C)C	-8%	-2%	13%	1%	16%	-8%
COc1ccc(CCNCC(=O)Nc2ccc(C)c(S(=O)(=O)N(C)C)c2)cc1OC	u	-13%	22µM*	-12%	-20%	-7%
CC(=O)C(Sc1ncnc2sc3c(c12)CCCC3)C(C)=O	-5%	-1%	2%	-6%	43%	5%
COc1ccc(NC(=O)c2cc(-c3ccccc3Cl)no2)cc1	-2%	-7%	-2%	-1%	26%	-7%
COc1cc(/C=C2\C(=N)N3N=CSC3=NC2=O)ccc1OS(=O)(=O)c1ccccc1[N+](=O)[O-]	-30%	27µM*	-14%	x	-3%	u
Cc1ccc(NN2C(=O)C=CC2=O)cc1	-1%	1%	9%	6%	34%	-4%
Cc1ccc(-n2c(SCc3cc(=O)n4ccsc4n3)nnc2-c2cccnc2)c(C)c1	-27%	-8%	56µM*	u	9%	1%
O=C(CSc1nnc(-c2ccco2)o1)c1ccc(F)c(F)c1	-14%	-3%	7%	-4%	36%	-6%
Cc1ccc(C(=O)N2CCN(c3ccc(NC(=O)COc4ccccc4C)cc3)CC2)cc1	u	-2%	35µM*	-9%[11.4 µM]	-17%	-3%
CCc1cccc(CC)c1NC(=O)C(Cc1ccccc1)NS(=O)(=O)c1cccc2nsnc12 (stereo not drawn)	-29%	x	x	x	11%	-5%
CCOC(=O)N1CCN(CC(=O)Nc2nnc(C(F)(F)F)s2)CC1	5%	1%	u	1%	56%	0%
NCCSSCCN	-6%	u	-12%	x	13µM*	25µM*
CNC(=O)CO/N=C/c1ccc(N(C)C)cc1	-9%	6%	-19%	2%	27%	6%

Source: PubChem
